# In PubChem BioAssay (NCI):
# About 83,000 compounds went through this panel and 20% of them were active in at least one assay; those are over-represented in the sample as a whole.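 Cells were grown in 96-well plates and exposed to the test compound at a single concentration for 48 hours; results are reported as percent growth, with values below 10 considered active.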 A number with no mark means an inactive call. Activity calls are given as the source filed them.
# System: HCT-15 colon
# Assay: NCI-60 one-dose screen, 48 h (100 = growth as untreated, 0 = no growth, -100 = all killed)
# Conditions: 10 µM unless noted
row,SMILES,growth
1,CCOC(=O)c1c(NC(=O)c2ccccc2)sc2c3c(ccc12)OCN(C)C3,-48.4% (active)
2,COc1ccc(NC(=O)c2ccc(Nc3ncnc4c3cnn4-c3cccc(F)c3)cc2)cc1,102%
3,COC(=O)c1c(C)nc(C)c2c1C(=O)C=C(NCc1ccccc1)C2=O,73.3%
4,CS(=O)(=O)Nc1cc(-c2ccc3ncnc(Nc4ccc5c(cnn5Cc5ccncc5)c4)c3c2)cnc1Cl,92.3%
5,S=c1ccnc[nH]1,103%
6,Cc1ccc(S(=O)(=O)c2nc(-c3ccccc3)oc2SCC(N)=O)cc1,95.3%
7,CN(C)Cc1ccc(NC(=O)c2cncc(C#Cc3cnc(N)c4ncccc34)c2)cc1C(F)(F)F,-50.6% (active)
8,COc1cc(/C=C/c2cn[nH]c2-c2ccc(C)cc2)cc(OC)c1OC,23%
9,CCOC(=O)C(CCN(C)C)c1ccccc1 (centres undefined),105%
10,O=C(/C=C/c1ccccc1)N(C1CCCCC1)C1CCCCC1,86.3%
11,CC1(C)CC[C@]23CC[C@]4(C)[C@H](CC[C@@H]5[C@@]6(C)CCNCC(C)(C)[C@@H]6CC[C@]54C)[C@H]2[C@H]1OC3,54.2%
12,Cc1nc2sc(C(=O)Nc3cccc4ccccc34)c(N)c2cc1C(=O)c1ccccc1,14%
13,Cc1ccc(O)c(NC(=O)c2cccc(Nc3ccnc(C(F)(F)F)c3)c2)c1,80%
14,N#CSc1c[nH]c2ccc(/C=C/C(=O)/C=C(O)/C=C/c3ccc4[nH]cc(SC#N)c4c3)cc12,-31% (active)
